According to the supplement of paper PMC3414501:
Counter-ions that a name gives are not always drawn.

test system: S. cerevisiae BY4741 (wild-type), vegetative growth in YPD; experiment: growth sensitivity score (doubling time z-score vs DMSO controls); higher = slower growth, strongly negative scores also mark growth inhibition (complete suppression), active = hit call of the paper; in the data active = 2 or more and inactive = the rest
Method in brief: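 Optical density of Saccharomyces cerevisiae cultures in microtiter plates was followed every 15 min for 24 hours after seeding at an OD600 of 0.065. Eight solvent-only wells were run per experiment. Growth sensitivity scores were found by subtracting the solvent-only mean from the compound mean and dividing by the solvent-only standard deviation.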

Growth sensitivity score, active:
O=C(O)C[C@H](O)C[C@H](O)/C=C/c1c(C2CC2)nc2ccccc2c1-c1ccc(F)cc1 [Livalo] (stock concentration (mM, diluted 1:100): 5) 15.7
COc1cc(CNC(=O)CCCC/C=C/C(C)C)ccc1O [Capsaicin] (stock concentration (mM, diluted 1:100): 10) 3.2
COc1ccccc1N1CCN(CC(O)COc2cccc3ccccc23)CC1 (stereo not given) [Naftopidil] (stock concentration (mM, diluted 1:100): 10) 7.62
CC(=O)[C@]1(O)Cc2c(O)c3c(c(O)c2[C@@H](O[C@H]2C[C@H](N)[C@H](O)[C@H](C)O2)C1)C(=O)c1ccccc1C3=O [Idarubicin hydrochloride] (stock concentration (mM, diluted 1:100): 9.3) 128

Growth sensitivity score, inactive:
Cc1ccnc2c1NC(=O)c1cccnc1N2C1CC1 [Viramune] (stock concentration (mM, diluted 1:100): 10) -1.29
CN1C(=O)CC[C@H]1c1cccnc1 [Cotinine] (stock concentration (mM, diluted 1:100): 10) 0.49
COC(=O)C1=C(C)NC(C)=C(C(=O)OC(C)C)C1c1cccc2nonc12 (stereo not given) [Isradipine] (stock concentration (mM, diluted 1:100): 9.9) 0.93
C[C@@H]1C[C@H]2[C@@H]3CCC4=CC(=O)C=C[C@]4(C)[C@@]3(F)[C@@H](O)C[C@]2(C)[C@H]1C(=O)CO [Desoximetasone] (stock concentration (mM, diluted 1:100): 10) 1.97
CN1[C@@H](CC(=O)c2ccccc2)CCC[C@H]1C[C@H](O)c1ccccc1 [Lobeline hydrochloride] (stock concentration (mM, diluted 1:100): 10) 0.72
C[N+]1(C)CCC(OC(=O)C(O)(c2ccccc2)C2CCCC2)C1 (stereo not given) [Glycopyrrolate] (stock concentration (mM, diluted 1:100): 10) -0.04
CCOC(=O)C1=C(C)NC(C)=C(C(=O)OCC)C1c1ccccc1/C=C/C(=O)OC(C)(C)C [Lacidipine] (stock concentration (mM, diluted 1:100): 10) -1.71
O=c1c(O[C@@H]2O[C@H](CO)[C@H](O)[C@H](O)[C@H]2O)c(-c2ccc(O)c(O)c2)oc2cc(O)cc(O)c12 [Hyperoside] (stock concentration (mM, diluted 1:100): 8.8) -0.31
C[C@]12C=CC(=O)C=C1CC[C@@H]1[C@@H]2[C@@H](O)C[C@@]2(C)[C@H]1CC[C@]2(O)C(=O)COC(=O)CCC(=O)O (stock concentration (mM, diluted 1:100): 10) -0.61
O=C1c2c(O)cc(O)cc2OC(c2ccc(O)c(O)c2)C1O (stereo not given) [Taxifolin] (stock concentration (mM, diluted 1:100): 10.1) -1.02
O=C1C(c2c(O)[nH]c3ccccc23)=Nc2ccccc21 [Indarubicin] (stock concentration (mM, diluted 1:100): 10) -1.62
O=[N+]([O-])c1cccc2cn[nH]c12 [7-Nitroindazole] (stock concentration (mM, diluted 1:100): 10) 0.06
CC(N/C(=N\C#N)Nc1ccncc1)C(C)(C)C (stereo not given) [Pinacidil monohydrate] (stock concentration (mM, diluted 1:100): 10) 1.52
O=C1c2cccc3c2[C@H](CCC3)CN1[C@@H]1CN2CCC1CC2 [Palonosetron hydrochloride] (stock concentration (mM, diluted 1:100): 10) -1.82
CN(C)CCC(c1ccc(Cl)cc1)c1ccccn1 (stereo not given) [Chlorpheniramine] (stock concentration (mM, diluted 1:100): 10) -0.56
O=C(c1ccccc1)c1ccc2n1CCC2C(=O)O (stereo not given) [Toradol] (stock concentration (mM, diluted 1:100): 6.8) 0.91
